Bioassay records as filed in PubChem BioAssay.
Tau fluor counter – counter-screen for tau fibril formation inhibitors; tau K18 P301L Alexa594 fluorescence, heparin fibrillization; Potency, µM (highest dose often 57.7 µM), inactives show at the highest dose activity change, negative = decrease; 280,000 compounds, 0.93% hits; also: nearly all actives have a fitted effect of over 55% in size
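Human tau K18 P301L (15 uM unlabeled, 0.24 uM Alexa 594-labeled) in 100 mM sodium acetate pH 7 with 20 uM heparin, 6 hr at 37 C. ThT 30 uM added, 1 hr ambient; Alexa 594 FP and total fluorescence read at 555/632 nm.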
ALDH1A1 inh – ALDH1A1 (human) enzyme inhibition. 220,000 compounds, 7.3% hits. Purified ALDH1A1, NADH fluorescence, propionaldehyde substrate. P00352. Potency, µM (top dose mostly 75.3 µM), for the others: at the highest dose activity, negative = inhibition, usual class: inhibitors. AID 1030; active = well fitted inhibition curve with a large enough effect, not every such curve was filed as active; inconclusive = small, poorly fitted or top-dose-only effect, or another doubt; inactive = no such curve, though single readings can be large or run the other way;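 also: plate controls were no enzyme wells and a reference inhibitor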
Tau fibril FP – tau fibrillization inhibition (FP); P10636; Potency, µM (doses to about 57.7 µM), for inactives: top-dose activity, negative = inhibition, usual class: inhibitors; K18 P301L tau heparin fibrillization, Alexa594 FP, 6 h; 280,000 compounds, 0.39% hits; also: nearly all actives have a fitted effect of over 55% in size
Target sequence (P10636 561-689 P618L limits assumed): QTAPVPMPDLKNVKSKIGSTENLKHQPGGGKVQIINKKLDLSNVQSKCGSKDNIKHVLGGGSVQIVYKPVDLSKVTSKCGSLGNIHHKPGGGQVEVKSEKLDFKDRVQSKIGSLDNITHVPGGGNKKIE
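Human K18 P301L fragment (15 uM unlabeled plus 0.24 uM Alexa 594-labeled) in 100 mM sodium acetate pH 7 with compound, aggregation induced by 20 uM heparin for 6 hr at 37 C. ThT (30 uM) added for 1 hr, then Alexa 594 FP read.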
HPGD block – inhibitors of human 15-hydroxyprostaglandin dehydrogenase (HPGD). Potency, µM, inactives show at the highest dose activity change, negative = inhibition, actives largely listed as inhibitors. P15428. purified HPGD, NADH fluorescence kinetic, PGE2 substrate. 150,000 compounds, 4.3% hits; active = well fitted inhibition curve with a large enough effect, not every such curve was filed as active; inconclusive = small, poorly fitted or top-dose-only effect, or another doubt; inactive = no such curve, though single readings can be large or run the other way
Target sequence (P15428 whole entry, looked up): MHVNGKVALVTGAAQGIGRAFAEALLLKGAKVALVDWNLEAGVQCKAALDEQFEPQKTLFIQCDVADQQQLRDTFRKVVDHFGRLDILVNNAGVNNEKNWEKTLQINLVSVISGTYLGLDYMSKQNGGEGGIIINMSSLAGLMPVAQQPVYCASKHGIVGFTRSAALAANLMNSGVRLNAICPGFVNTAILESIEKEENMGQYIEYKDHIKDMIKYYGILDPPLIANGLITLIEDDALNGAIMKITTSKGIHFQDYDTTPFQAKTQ
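NADH formation kinetics: reaction with 30 uM PGE2 and 1 mM NAD+ (final), 20 nM enzyme, Tris-HCl pH 8 with Tween 20, after 15 min compound preincubation at room temperature. Fluorescence change, last versus first of five reads.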
Tau fibril ThT – inhibitors of human tau fibril formation, thioflavin T binding; P10636; Potency, µM (doses to about 57.4 µM), without a hit: top-dose activity, negative = inhibition, usual class: inhibitors; AID 1460; recombinant tau K18 P301L (four-repeat tau fragment), heparin-induced fibrillization, ThT fluorescence; 270,000 compounds, 2.1% hits; also: nearly all actives have a fitted effect of over 55% in size
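Heparin-induced (20 uM) aggregation of recombinant human K18 P301L tau, 15 uM unlabeled with 0.24 uM labeled, pH 7 acetate buffer, 6 hr at 37 C with compound. Fibrils quantified by 30 uM ThT fluorescence after 1 hr ambient incubation.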
JMJD2E inh – inhibitors of human JMJD2E histone demethylase. JMJD2E catalytic domain, FDH-coupled NADH fluorescence (FDH is formaldehyde dehydrogenase). Potency, µM (highest dose often 57.1 µM), inactives show top-dose activity change, negative = inhibition, actives largely listed as inhibitors. 230,000 compounds, 1.6% hits. AID 2147; active = well fitted inhibition curve with a large enough effect, not every such curve was filed as active; inconclusive = small, poorly fitted or top-dose-only effect, or another doubt; inactive = no such curve, though single readings can be large or run the other way;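 also: 0% = wells with enzyme and -100% = buffer wells without enzyme; nearly all actives have a fitted effect of over 50% in size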
Target sequence (B2RXH2 1-337 limits assumed): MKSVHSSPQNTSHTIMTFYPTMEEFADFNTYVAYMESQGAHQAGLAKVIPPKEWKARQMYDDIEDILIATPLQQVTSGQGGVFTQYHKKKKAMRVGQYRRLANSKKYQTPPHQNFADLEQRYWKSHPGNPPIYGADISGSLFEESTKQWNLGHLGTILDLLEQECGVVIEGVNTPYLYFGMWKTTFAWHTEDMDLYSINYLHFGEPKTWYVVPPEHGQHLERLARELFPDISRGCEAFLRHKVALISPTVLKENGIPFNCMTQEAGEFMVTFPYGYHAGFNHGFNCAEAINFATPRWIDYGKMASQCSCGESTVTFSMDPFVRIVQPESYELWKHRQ
Starred values were filed as active, the others as inactive; u = inconclusive; x = no result given; [ ] = dose if it differs, or a comment. Rows were chosen to be rich in hits. Some 9.9% of all compounds tested hit in one or more screens of this group. Unless noted, calls follow the shape of the dose curve; as a rule, active = well fitted curve in the direction sought with a large enough effect; inconclusive = small, poorly fitted or top-dose-only effect, or another doubt; inactive = no such curve, though single readings can be large; an effect the other way counts as inactive or inconclusive. Unless noted, % is scaled to controls: 0 for no effect and ±100 for the full control effect; potency is read from the fitted curve at half-maximal effect.

SMILES	Tau fluor counter	ALDH1A1 inh	Tau fibril FP	HPGD block	Tau fibril ThT	JMJD2E inh
CC(C)c1onc(C(=O)N2CCCCCC2)c1[N+](=O)[O-]	-5%	25µM*	-3%	x	6%	7%
CC(=O)c1cccc(NS(=O)(=O)c2ccc3[nH]c4c(c3c2)CCCCC4)c1	14µM*[quencher]	x	2%	x	-2%	x
Nc1c(-c2nc(-c3cccs3)no2)nnn1-c1ccccc1Cl	3%	x	-12%	x	3%	x
C[C@@]12C[C@H](O)C3[C@H](CCC4=CC(=O)CC[C@]43C)[C@H]1CC[C@@H]2c1csc(N)n1 (stereo not given in full)	x	2µM*	x	-3%	x	x
CCc1ccccc1NC(=O)Cn1ccn(Cc2ccccc2)c(=O)c1=O	-27%	x	-15%	x	-15%	x
COc1ccc2c(c1)SCCC2=O	-1%	-1%	11%	-15%	-5%	u
N#Cc1ccc(CS(=O)(=O)c2nnnn2C2CCCCC2)cc1	0%	3%	-1%	-2%	0%	7%
O=C(CN1C(=O)CSc2ccc(S(=O)(=O)N3CCCC3)cc21)NCc1ccc(F)cc1Cl	-11%	x	-4%	x	4%	x
O=C(NC1CCN(C(=O)c2cccs2)CC1)c1ccccc1	-4%	x	0%	x	-4%	7%
Cc1sc2nc(COC(=O)c3ccc(N4CCCC(C)C4)c([N+](=O)[O-])c3)[nH]c(=O)c2c1C (stereo not given)	-19%	-13%	10%	u	u	1%
CC(Sc1nc(-c2ccccc2)cc(C(F)(F)F)n1)C(=O)Nc1sc2c(c1C#N)CCC2 (stereo not given)	-16%	5%	-6%	-22%	-4%	-9%
Cn1c(=O)[nH]c(=O)c2c1nc(N1CCCCC1)n2CCCSc1nnnn1-c1ccccc1	-1%	7.9µM*	8%	-13%	-7%	-6%
CCOc1cc(/C=N/O)cc(Cl)c1OC	-7%	20%	-5%	-18%	-3%	5%
O=C(Nc1cc2c(cc1C(=O)c1ccccc1Br)OCCO2)c1cccc(Cl)c1	-9%	x	u	x	5%	x
COc1ccc(Cl)cc1NS(=O)(=O)c1c(C)[nH]c(=O)[nH]c1=O	u	x	u	x	28µM*	x
Cc1nn(-c2ccccc2)c(Cl)c1/C=C(\C#N)C(=O)NC(C)C	-2%	14µM*	9%	-26%	u	-5%
Cc1c(Cl)cccc1NC(=O)Nc1nnc(N(C)Cc2ccccc2)s1	2%	x	u	x	-12%	x
O=C(CCNS(=O)(=O)c1cccc2nonc12)NCc1cccs1	0%	20µM*	5%	-17%	6%	-1%
CSc1ccccc1NC(=O)C(=O)c1c[nH]c2ccccc12	u	-1%	10µM*	x	-1%	-5%
Nc1ccc2c(c1)C(=O)N(CC1CCCO1)C2=O (stereo not given)	-2%	8.9µM*	0%	-5%	-3%	-4%
CCOc1ccc(C(=O)NCC(C)C)cc1	4%	11%	4%	18µM*	7%	-1%
N#CC1=C(N)Oc2n[nH]c(-c3cccnc3)c2C1c1ccc([N+](=O)[O-])o1 (stereo not given)	u	-3%	u	x	13µM*	-22%
CCOc1ccc(NC(=O)Cn2c(=O)n(-c3cccc(Cl)c3)c(=O)c3c2c2cc(C)ccc2n3C)cc1	-10%	x	2%	x	-1%	x
CC(C)(C)N1C(=O)[C@@H]2[C@H]3C(=CC[C@H]2C1=O)C(=O)[C@H]1O[C@H]1[C@H]3O	-12%[11.6 µM]	u	u	x	u	x
CCN(CC)C(=O)c1sc2c(c1C)c(=O)n(-c1ccccc1)c(=O)n2CC(=O)N(CC)c1cccc(C)c1	-6%	x	4%	x	-5%	x
SMILES	Tau fluor counter	ALDH1A1 inh	Tau fibril FP	HPGD block	Tau fibril ThT	JMJD2E inh
CC1(C)Cc2cccc(OCC(=O)OCC(=O)Nc3cccc(S(N)(=O)=O)c3)c2O1	11%	x	5%	x	0%	0%
CCOc1cccc(C2NC(=S)NC(C)=C2C(=O)Nc2ccccc2)c1 (stereo not given)	-15%	2.2µM*	0%	-4%	-14%	1%
O=C(CN1C(=O)NC2(CCSC2)C1=O)N1CCN(c2ccc(F)cc2)CC1 (stereo not given)	-5%	20µM*	-1%	-3%	-12%	2%
CCOC(=O)C1(CCCc2ccccc2)CCN(CC(O)CO)CC1 (stereo not given)	-13%	u	3%	x	-13%	8%
O=C(CCC(=O)c1cccs1)c1cccs1	-10%	28µM*	4%	-28%	-6%	3%
CCOc1ccc(NC(=O)Cn2c(=O)n(Cc3ccco3)c(=O)c3ccc(C(=O)NC4CCCC4)cc32)cc1	u	x	16µM*	x	2%	x
C/C(=N\NC(=O)c1ccc2nc[nH]c2c1)c1ccc([N+](=O)[O-])cc1	-20%	x	-10%	x	x	39%
Clc1ccc(Nc2nc(C3CC3)cs2)cc1	16µM*[quencher]	u	u	u	u	-7%
CCOc1ccc(NC(=O)CSc2nnc(Cc3cccn3C)n2-c2ccc(OC)cc2)cc1	-3%	4µM*	6%	-9%	u	-1%
CC(=O)Nc1ccccc1OCC(=O)c1ccc2c(c1)OCO2	2%	3%	2%	x	-3%	-9%
COCCN=C1NN=C(c2ccc(C)c([N+](=O)[O-])c2)CS1	-7%	u	3%	x	u	-2%
COc1ccc(N2C(=O)[C@@H]3[C@H](C2=O)[C@H]2c4ccccc4C=CN2[C@@H]3C(C)=O)cc1	-27%	32µM*	u	u	16µM*	u
Cc1nn(C)c2c1c(C(F)(F)F)cc(=O)n2CC(=O)Nc1ccc(F)cc1F	-16%	x	-8%	x	-9%	x
Cc1ccccc1C(=O)NNC1CC(=O)N(c2ccc3c(c2)OCCO3)C1=O (stereo not given)	11%	-5%	-4%	-6%	6%	-4%
CCOC(=O)N1CCN(S(=O)(=O)c2ccc(OC)c(Cl)c2Cl)CC1	-9%	u	-5%	-18%	2%	5%
N#Cc1nc(-c2ccc(OCc3ccccc3Cl)cc2)oc1NCCCn1ccnc1	-16%	u	14%	u	u	3.2µM*
N#Cc1cn(-c2ccccc2)nc1-c1ccccc1	-10%	0%	-3%	-14%	-10%	-3%
N#Cc1ccccc1Sc1ccccc1C(=O)OCc1nnc(-c2ccccc2)o1	u	-4%	-8%	8.9µM*	-12%	-6%
